Measured values taken from PubChem BioAssay (NCI).
Compounds without any hit were thinned out: in the full panel of roughly 83,000, 20% have a hit.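 Each cell line was grown in a 96-well plate and treated with one concentration of compound for 48 hours. Values below 10 were considered active.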 Activity calls are given as the source filed them.

system: NCI-H226 lung; test: NCI-60 one-dose screen, 48 h (100 = growth as untreated, 0 = no growth, -100 = all killed); details: 10 µM

Compound | growth
S=C(NCc1ccccc1)NCc1ccccc1 | 97.8% (inactive)
CC(C)c1ccc(C(C)C(=O)N(CC2=C(C(C)c3ccccn3)c3ccccc3C2)C(C)C)cc1 (stereo not drawn) | 57.1% (inactive)
COc1cc(/C=C2\CCCC3=C2NC(N)=NC3c2cc(OC)c(OC)c(OC)c2)cc(OC)c1OC (stereo not drawn) | -61% (active)
COc1ccc(-c2cc(-c3ccc(Cl)cc3)nc(SCCCC(=O)NO)n2)cc1 | -2.21% (active)
CC(C)CCN(CCC(C)C)CC(=O)Nc1ccc(S(=O)(=O)c2ccc(NC(=O)CN(CCC(C)C)CCC(C)C)cc2)cc1 | 76.7% (inactive)
CN(C)CCCOc1ccccc1NC1=C(Cl)C(=O)C(Nc2ccccc2OCCCN(C)C)=C(Cl)C1=O | -81% (active)
CC(C)(C)c1nn(-c2ccccc2)c2c1CC1(CN2Cc2ccc(Cl)cc2)C(=O)c2ccccc2C1=O | 81.9% (inactive)
N#CCc1csc(Cc2ccccc2)n1 | 101% (inactive)
COc1ccc(/C=C/c2nnc(/C=C/c3ccc(OC)c(OC)c3)o2)cc1OC | 63.5% (inactive)
NS(=O)(=O)c1ccc(Br)cc1 | 110% (inactive)
CCOC(=O)CC(S(=O)(=O)c1ccccc1)S(=O)(=O)c1ccccc1 | 95.7% (inactive)
Nc1nc(N)c(N)c(Nc2ccc(CCO)cc2)n1 | 96.2% (inactive)
CCN(CC)CCOc1ccc2c(c1O)C(=O)c1ccccc1C2=O | 86.2% (inactive)

system: HOP-62 NSCLC; test: as above; details: 10 µM

Compound | growth
Cc1ccc(C)c(COc2cc(NC(=O)c3ccc4c(c3)OCO4)ccc2N(C)S(C)(=O)=O)c1 | 16.1% (inactive)
CCOC(=O)c1cc(C(=O)c2ccc(Cl)cc2)n2ccc(-c3cc[n+](CC(=O)c4ccc(OC)cc4)cc3)cc12 | 87.7% (inactive)
Clc1ccc(C2=NN=C3C(Cc4ccccc4)=Nc4ccccc4N3C2)cc1 | 83.3% (inactive)
O=C1c2ccccc2C(=O)c2c1ccc(C(Br)Br)c2[N+](=O)[O-] | 78.4% (inactive)
COc1ccc(-c2nc(-c3nc4ccc(C)cc4[nH]3)cc3c2[nH]c2ccccc23)cc1 | 55.3% (inactive)
C(=N\Nc1ncnc2sc3c(c12)CCNC3)/c1cccc2ccccc12 | 79.9% (inactive)
CC(=O)N[C@H](C(=O)N[C@@H](CCCNC(=N)N)C(=O)N[C@@H](CCCCN)C(=O)N[C@@H](CCCNC(=N)N)C(=O)NC(C(=O)N[C@@H](CC(C)C)C(=O)N[C@@H](CCCNC(=N)N)C(=O)N[C@@]1(C)CCC/C=C\CCC[C@@](C)(C(=O)N[C@@H](CCCNC(=N)N)C(=O)N[C@@H](CCC(=O)O)C(=O)N[C@@H](CC(C)C)C(=O)N[C@H](C(=O)N[C@@H](CCC(=O)O)C(N)=O)C(C)C)NC(=O)[C@H](CCC(N)=O)NC(=O)[C@H](CC(C)C)NC(=O)[C@H](CC(C)C)NC1=O)[C@@H](C)O)C(C)C (stereo partly drawn) | -43.1% (active)
Cc1noc(C)c1CSc1ccccc1C(=O)N1CCN(c2cccc(C(F)(F)F)c2)CC1 | 91.5% (inactive)
C=CCn1c(SCC(=O)Nc2ccc(C(=O)/C=C/c3ccc(OC)cc3)cc2)nnc1-c1ccc(OC)c(OC)c1 | 92.6% (inactive)
CNC(=O)c1cc(Oc2ccc3c(c2)sc2nc(-c4ccc(N)cc4)cn23)ccn1 | 46.8% (inactive)
C/C(=N\O)c1ccc(NC(=O)CSc2nnc(-c3ccccc3)n2-c2ccccc2)cc1 | 64.7% (inactive)
CCN(CC)CCCC(C)Nc1c2ccc(Cl)cc2nc2ccc(OC)cc12 (stereo not drawn) | 3.18% (active)
CC[C@@H](C(=O)[C@@H](C)[C@@H](O)[C@H](C)[C@@H]1O[C@@H]([C@@H](CC)C(=O)N(CC)CC)CC[C@@H]1C)C1O[C@]2(C=CC(=O)[C@]3(CC[C@@](C)([C@H]4CC[C@](O)(CC)[C@H](C)O4)O3)O2)[C@H](C)C[C@@H]1C (stereo partly drawn) | 31.7% (inactive)
O=S(=O)(Oc1ccc(-c2ccc3sccc3c2)cc1)c1ccccc1 | 113% (inactive)
COc1ccc(-c2cc(-c3ccc(Cl)cc3)nc(SCCCCCCC(=O)NO)n2)cc1OC | 62.4% (inactive)
CN1C(=O)C2(Nc3cc(Cl)ccc3S2)c2cc(Cl)ccc21 (stereo not drawn) | 101% (inactive)
Nc1ccc(/C=N/Nc2ccnc3c(O)cccc23)c2cccnc12 | 64.4% (inactive)
CN(C)CCOc1ccccc1NC1=C(Cl)C(=O)C(Nc2ccccc2OCCN(C)C)=C(Cl)C1=O | 110% (inactive)
CCn1c(SCCc2ccccc2)nnc1-c1nn(-c2ccc(Cl)cc2Cl)c(-c2ccc(Cl)cc2)c1C | 101% (inactive)
C=CCNCCN1C(=O)c2ccc3c4c(ccc(c24)C1=O)C(=O)N(CCNCC=C)C3=O | -28.7% (active)

Compound | growth
COc1cc(C)ccc1Oc1nc(Nc2ccc(N3CCOCC3)cc2)ncc1NC(=O)Nc1cc(C(F)(F)F)cc(C(F)(F)F)c1 | 58.5% (inactive)
COc1cccc(CNc2cccc3cn[nH]c23)c1O | 95.3% (inactive)
NS(=O)(=O)Oc1ccc(NC(=O)C2CCCCCC2)cc1 | 99.3% (inactive)
COc1ccc(-c2n[nH]nc2-c2cc(OC)c3c(c2OC)OCO3)cc1 | 36.1% (inactive)
CCCN(CCC)C(=O)[C@H](CC)[C@@H]1CC[C@@H](C)[C@@H]([C@H](C)[C@@H](O)[C@@H](C)C(=O)[C@H](CC)C2O[C@]3(C=C[C@@H](O)[C@]4(CC[C@@](C)([C@H]5CC[C@](O)(CC)[C@H](C)O5)O4)O3)[C@H](C)C[C@@H]2C)O1 (stereo partly drawn) | 14.2% (inactive)
COc1cc(-c2nc3ccccc3o2)cc(CN2CCCCC2)c1O | 49.7% (inactive)
CC(=O)N[C@H](C(=O)N[C@@H](CCCNC(=N)N)C(=O)N[C@@H](CCCCN)C(=O)N[C@@H](CCCNC(=N)N)C(=O)N[C@]1(C)CCC/C=C\CCC[C@@](C)(C(=O)N[C@@H](CC(C)C)C(=O)N[C@@H](CC(C)C)C(=O)N[C@@H](CCC(N)=O)C(=O)N[C@@H](CCC(=O)O)C(=O)N[C@@H](CCCNC(=N)N)C(=O)N[C@@H](CCC(=O)O)C(=O)N[C@@H](CC(C)C)C(=O)N[C@H](C(=O)N[C@@H](CCC(=O)O)C(N)=O)C(C)C)NC(=O)[C@H](CCCNC(=N)N)NC(=O)[C@H](CC(C)C)NC1=O)C(C)C | 109% (inactive)
S=C(NCc1ccccc1)NCc1ccccc1 | 94.2% (inactive)
CC(C)c1ccc(C(C)C(=O)N(CC2=C(C(C)c3ccccn3)c3ccccc3C2)C(C)C)cc1 (stereo not drawn) | 59.2% (inactive)
COc1cc(/C=C2\CCCC3=C2NC(N)=NC3c2cc(OC)c(OC)c(OC)c2)cc(OC)c1OC (stereo not drawn) | 17.8% (inactive)
COc1ccc(-c2cc(-c3ccc(Cl)cc3)nc(SCCCC(=O)NO)n2)cc1 | 5.55% (active)
CC(C)CCN(CCC(C)C)CC(=O)Nc1ccc(S(=O)(=O)c2ccc(NC(=O)CN(CCC(C)C)CCC(C)C)cc2)cc1 | 67.5% (inactive)
CN(C)CCCOc1ccccc1NC1=C(Cl)C(=O)C(Nc2ccccc2OCCCN(C)C)=C(Cl)C1=O | -96.9% (active)
CC(C)(C)c1nn(-c2ccccc2)c2c1CC1(CN2Cc2ccc(Cl)cc2)C(=O)c2ccccc2C1=O | 102% (inactive)
N#CCc1csc(Cc2ccccc2)n1 | 104% (inactive)
COc1ccc(/C=C/c2nnc(/C=C/c3ccc(OC)c(OC)c3)o2)cc1OC | 35.3% (inactive)
NS(=O)(=O)c1ccc(Br)cc1 | 82.1% (inactive)
CCOC(=O)CC(S(=O)(=O)c1ccccc1)S(=O)(=O)c1ccccc1 | 109% (inactive)
Nc1nc(N)c(N)c(Nc2ccc(CCO)cc2)n1 | 95.6% (inactive)
CCN(CC)CCOc1ccc2c(c1O)C(=O)c1ccccc1C2=O | 73.3% (inactive)
